EPAC1 ag: qHTS for Agonist of cAMP-regulated guanine nucleotide exchange factor 3 (EPAC1): primary screen; Potency, µM (doses to about 154 µM), inactives show at the highest dose activation, actives largely listed as activators; hit rate 0.073% among 360,000; AID 720707, 2013; EPAC1 agonist qHTS, biochemical assay; response scale: 100% = response to 6.5 mM cAMP; Rap guanine nucleotide exchange factor 3 (Homo sapiens), O95398; further: potency means the concentration at half of the fitted maximal effect; nearly all actives have a fitted effect of over 60% in size
Target sequence (O95398 whole entry, looked up): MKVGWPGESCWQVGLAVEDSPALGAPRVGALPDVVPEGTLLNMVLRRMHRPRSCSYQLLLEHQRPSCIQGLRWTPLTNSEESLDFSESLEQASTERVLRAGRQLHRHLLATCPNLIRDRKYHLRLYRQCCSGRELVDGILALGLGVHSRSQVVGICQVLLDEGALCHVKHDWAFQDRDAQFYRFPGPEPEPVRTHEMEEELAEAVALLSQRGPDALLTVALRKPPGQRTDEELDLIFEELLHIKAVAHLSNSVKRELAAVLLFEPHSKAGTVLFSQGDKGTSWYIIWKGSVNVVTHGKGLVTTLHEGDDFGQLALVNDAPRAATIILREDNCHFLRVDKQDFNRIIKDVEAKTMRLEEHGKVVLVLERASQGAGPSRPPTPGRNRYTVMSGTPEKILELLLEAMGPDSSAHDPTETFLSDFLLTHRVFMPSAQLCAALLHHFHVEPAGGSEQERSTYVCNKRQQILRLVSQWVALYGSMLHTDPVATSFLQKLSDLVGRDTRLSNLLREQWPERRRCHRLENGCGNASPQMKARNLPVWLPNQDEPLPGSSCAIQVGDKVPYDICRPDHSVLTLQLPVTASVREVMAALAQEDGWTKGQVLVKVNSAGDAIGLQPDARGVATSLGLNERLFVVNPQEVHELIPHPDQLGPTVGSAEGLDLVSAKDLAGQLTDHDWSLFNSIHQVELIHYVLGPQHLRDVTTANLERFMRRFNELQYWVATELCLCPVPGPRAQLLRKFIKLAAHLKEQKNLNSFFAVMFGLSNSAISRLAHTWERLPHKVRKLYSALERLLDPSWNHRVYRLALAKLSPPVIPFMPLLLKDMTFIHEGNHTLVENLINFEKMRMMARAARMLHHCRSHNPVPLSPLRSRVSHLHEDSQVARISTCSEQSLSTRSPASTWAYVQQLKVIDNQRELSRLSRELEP
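Fluorescent GDP-exchange assay: 100 nM EPAC1 with 250 nM Rap1B preloaded with BODIPY-GDP and 50 uM GDP; compounds tested as concentration series, 5 min at room temperature, then read every 5 min for 30 min (ex 480/em 540 nm); normalized to 6.5 mM cAMP.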
EPAC1 antagonist: qHTS for Antagonist of cAMP-regulated guanine nucleotide exchange factor 3 (EPAC1): primary screen; Rap guanine nucleotide exchange factor 3 (Homo sapiens), O95398; EPAC1 GEF assay, Rap1b-BODIPY-GDP exchange fluorescence; Potency, µM (doses to about 115 µM), for inactives: at the top dose activity change, negative = inhibition, hits mostly inhibitors; hit rate 0.14% among 360,000; AID 720709, 2013;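 further: potency means the concentration at half of the fitted maximal effect; plate controls were vehicle for no effect and positive control for full effect; nearly all actives have a fitted effect of over 50% in size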
TRPML1 inh: qHTS for Inhibitors of the Human Mucolipin Transient Receptor Potential 1 (TRPML1); activity change, negative = inhibition, % (test concentration not listed); hit rate 0.02% among 390,000; AID 624415, 2012; TRPML1-inducible cells, Ca2+ dye fluorescence, FDSS; hits give low values; inhibition of EC80 agonist-evoked calcium signal; Mucolipin-1 (Homo sapiens), Q9GZU1; in the data active means activity change below about -50%; inconclusive means between about -30% and that limit;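 further: stimulus is agonist 54-4 at its EC80 concentration; on the % scale 0 is the no-effect control and ±100 the full control effect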
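TRPML1-DL cells, Tet-induced overnight (~16 h, 37 °C) at 1,500 cells/well, were loaded with Ca8 no-wash dye plus quencher for 45-90 min at room temperature. Compounds were pinned during FDSS kinetic reading; agonist 54-4 at EC80 (4 uM final) then added.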
EPAC2 ag: qHTS for Agonist of cAMP-regulated guanine nucleotide exchange factor 4 (EPAC2): primary screen; Potency, µM (doses to about 154 µM), without a hit: at the highest dose activation, most hits filed as activators; EPAC2 activation, biochemical qHTS; response scale: 100% = 6.5 mM cAMP response; hit rate 0.079% among 360,000; AID 720711, 2013; further: potency means the concentration at half of the fitted maximal effect; nearly all actives have a fitted effect of over 50% in size
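Nucleotide exchange monitored as fluorescence drop when BODIPY-GDP leaves Rap1B. Reaction: 100 nM EPAC2, 250 nM RAP1B-BODIPY-GDP, 50 uM GDP, room temperature, kinetic read over 30 min. Activity expressed relative to 6.5 mM cAMP.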
TRPML1 agonist: qHTS for Agonists of the Human Mucolipin Transient Receptor Potential 1 (TRPML1) | Mucolipin-1 (Homo sapiens), Q9GZU1 | TRPML1-expressing cells, Ca2+ dye fluorescence, FDSS | activation, % (concentration not given with the values) | hit rate 0.12% among 410,000; in the data active means activation above about 50%; inconclusive means mostly about 30% to 49%; further: 0% is about no effect
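Tetracycline-induced TRPML1-DL cells are seeded and incubated overnight before loading with a no-wash Ca2+ dye and quencher. Agonist activity is taken from the 110 s fluorescence read following compound pin-transfer on an FDSS, before EC80 54-4 challenge.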
EPAC2 antag: qHTS for Antagonist of cAMP-regulated guanine nucleotide exchange factor 2 (EPAC2): primary screen | Rap guanine nucleotide exchange factor 4 (Homo sapiens), Q8WZA2 | EPAC2 GEF exchange of Rap1B-BODIPY-GDP, fluorescence | hit rate 0.18% among 360,000 | Potency, µM (highest dose often 114 µM), inactives show at the top dose activity, negative = inhibition, usual class: inhibitors | AID 720708, 2013; further: potency means the concentration at half of the fitted maximal effect; on the % scale 0 is the no-effect control and ±100 the full control effect; nearly all actives have a fitted effect of over 45% in size
* marks the source's active call; other numbers are inactive results; i = inactive; u = inconclusive; x = not tested or not shown. Shown are actives, neighbours in structure and some others; about 0.4% of the full set was active somewhere. Unless noted, the call rests on the fitted dose curve; in most records, active means well fitted curve in the direction sought with a large enough effect; inconclusive means small, poorly fitted or top-dose-only effect, or another doubt; inactive means no such curve, though single readings can be large; an effect the other way counts as inactive or inconclusive.

SMILES | EPAC1 ag | EPAC1 antagonist | TRPML1 inh | EPAC2 ag | TRPML1 agonist | EPAC2 antag
O=S(=O)(NCc1ccccc1)c1ccc(S(=O)(=O)N(Cc2cccs2)CC2CCCO2)cc1 (configuration not stated) | 13.4% | 2.0% | -10.1 | 39.8µM* | 1.1 | 0.6%
CCc1c(C)nc(SCC(=O)CC(=O)OC(C)C)c(C#N)c1C | 1.8% | 4.1% | 2.1 | -4.3% | 51.3* | -1.9%
O=C(N/N=C/c1c(O)ccc2ccccc12)c1cccc(C(F)(F)F)c1 | u | -14.6% | 19.3 | u | 91.5* | 1.7%
Cc1ccc(Cl)cc1NC(=O)Nc1cn(CC(C)C)c(=O)c2ccccc12 | x | x | 1.5 | x | 57.1* | x
O=C(CSc1nnc(-c2cccs2)n1Cc1ccco1)Nc1ccc2c(c1)OCO2 | -7.7% | -5.9% | -0.6 | 7.94µM* | 0.6 | 5.5%
COc1cccc(N2CCN(c3ncnc4c3c(-c3ccccc3)cn4-c3cccc(C(F)(F)F)c3)CC2)c1 | x | x | -17.8 | x | 53.1* | x
Cn1cc(C(=O)C(=O)N2CCCCC2)c2ccccc21 | 39.8µM* | 30.8% | -2.0 | u | 0.3 | i
FC(F)(F)c1ccccc1Cc1c(-c2ccc(Cl)cc2)nc2ccc(Cl)cn12 | 8.1% | -19.7% | -4.5 | -0.3% | 1.2 | 56.2µM*
COc1ccc(-n2c(=O)c(CCC(=O)N3CCN(c4cccc(OC)c4)CC3)nc3ccccc32)cc1 | -18.8% | -14.6% | -11.7 | -3.9% | -0.1 | 1.9%
Cc1ccc(-n2c(O)c(/C=N/NC(=O)C3COc4ccccc4O3)c3ccccc3c2=O)cc1 (configuration not stated) | -2.5% | 17.7% | 6.5 | -16.5% | 5.4 | -1.7%
O=S(=O)(Nc1ccccc1-c1ccccc1)c1ccccc1 | 12.1% | -18.5% | 6.8 | 17.1% | 2.3 | 50.1µM*
CNS(=O)(=O)c1ccc2ccccc2c1 | 12.0% | -3.4% | 36.7 | 4.2% | 1.1 | -5.5%
COc1ccc(Cl)c(Cn2cnc3c(cnn3C(C)(C)C)c2=O)c1 | x | x | -16.8 | x | 2.3 | x
C/C(=N\Nc1ncnc2sc(C)c(C)c12)c1ccccn1 | -4.0% | -28.9% | -24.4 | -1.2% | 58.2* | -8.8%
NC(=O)C1CCN(c2ccc3c(c2)S(=O)(=O)c2ccccc2C3=O)CC1 | 2.4% | 9.2% | 40.0 | -48.5% | 5.5 | 1.9%
CN1C(=CC=C2C=C(I)C(=O)C(I)=C2)C(C)(C)c2ccccc21 | 9.5% | -9.4% | -5.3 | 1.4% | 15.5 | 20.6%
O=[N+]([O-])c1ccc(Nc2nc(NCCN3CCOCC3)nc(Nc3ccc(I)cc3)n2)cc1 | x | x | x | x | -0.5 | x
Cc1ccc(NS(=O)(=O)c2cc([N+](=O)[O-])ccc2NNC(=S)Nc2cc(C)ccc2C)c(C)c1 | 13.5% | -12.8% | -3.2 | -5.1% | -0.6 | -4.4%
COc1cc2nc(N3CCCN(C)CC3)nc(N)c2cc1OC | x | x | x | x | -0.4 | x
O=C(O)c1cc(O)c2c(c1)[C@H]([C@H]1c3cc(C(=O)O)cc(O)c3C(=O)c3c(O[C@@H]4O[C@H](CO)[C@@H](O)[C@H](O)[C@H]4O)cccc31)c1cccc(OC3O[C@H](CO)[C@@H](O)[C@H](O)[C@H]3O)c1C2=O (some centres not stated) | -7.5% | 3.55µM* | 31.9 | 2.0% | -0.2 | u
COc1ccccc1/C=C1\NC(=S)N(CC2CCCO2)C1=O (configuration not stated) | 8.8% | -17.1% | 21.4 | 10.6% | 1.4 | -1.0%
Cc1ccc(C(=O)NN2C(=O)/C(=C/c3cn(C)c4ccccc34)SC2=S)cc1 | 100µM* | -1.1% | 25.1 | 3.8% | 23.2 | 16.8%
COc1cc2nc(N3CCOCC3)nc(NC3CC3)c2cc1OC | x | x | x | x | -0.6 | x
CCCCN(C(=O)c1ccc(S(=O)(=O)N(C)C)cc1)c1nc2ccccc2s1 | 6.6% | 6.2% | -8.6 | 2.3% | 2.5 | 3.1%
Cc1ccc(N2CCN(S(=O)(=O)c3ccc(F)c(C)c3)CC2)c(C)c1 | 5.8% | -11.0% | -20.2 | -8.2% | 50.4* | -4.2%
SMILES | EPAC1 ag | EPAC1 antagonist | TRPML1 inh | EPAC2 ag | TRPML1 agonist | EPAC2 antag
CS(=O)(=O)c1ccccc1NC(=O)COc1ccccc1C(=O)Nc1ccccc1 | x | x | x | x | -0.5 | x
O=C(O)c1cc(O)c2c(c1)[C@@H]([C@H]1c3cc(C(=O)O)cc(O)c3C(=O)c3c(O[C@@H]4O[C@H](CO)[C@@H](O)[C@H](O)[C@H]4O)cccc31)c1cccc(OC3O[C@H](CO)[C@@H](O)[C@H](O)[C@H]3O)c1C2=O (some centres not stated) | 5.1% | u | -9.0 | 8.4% | -0.3 | u
CCc1cccc2c(C(O)c3c[nH]c4ccccc34)c[nH]c12 (configuration not stated) | x | x | x | x | 12.0 | x
Cc1ccc([C@@H]2CC=C(C(=O)O)[C@H](c3ccc(F)cc3)N2S(=O)(=O)c2ccc(C)cc2)cc1 | 7.2% | 3.7% | -11.2 | 15.0% | 0.1 | -1.9%
COc1cc2c(cc1OC)C(C(=O)Nc1ccccn1)C(c1cccnc1)N(C)C2=O (configuration not stated) | -0.3% | 3.4% | -52.4* | -2.6% | 1.3 | 18.1%
CC(C)CC1=NN2C(=N)/C(=C\c3coc4ccccc4c3=O)C(=O)N=C2S1 | 63.1µM* | 97.1% | -18.8 | 63.1µM* | 68.7* | 159.3%
CC(C)(C)n1ncc2c(=O)n(Cc3cccc(C(F)(F)F)c3Cl)cnc21 | x | x | 2.2 | x | 2.3 | x
COC1=CC(=O)c2c(ccc3ncnc(N)c23)C1=O | -6.5% | 39.8µM* | 1.9 | -0.9% | 0.0 | 39.8µM*
O=C1c2ccccc2S(=O)(=O)c2cc(N3CCC4(CC3)OCCO4)ccc21 | 8.2% | 2.0% | -18.9 | 112µM* | 3.4 | 11.1%
O=S1(=O)CCO[C@H]2CCCC[C@@H]2N1Cc1ccccc1 | x | x | x | x | -1.2 | x
COc1ccc2c(n1)Sc1nc3ccccc3nc1N2 | 5.2% | 13.8% | -7.3 | 9.7% | 82.2* | 6.6%
COc1cc2c(NC3CCN(C)CC3)nc(N3CCCN(C)CC3)nc2cc1OCCCCCCN(C)C | x | x | x | x | -0.2 | x

Compound activity: PubChem, National Center for Advancing Translational Sciences (NCATS)
